# According to ChEMBL document CHEMBL4513216, “Probing the Open Global Health Chemical Diversity Library for Multistage-Active Starting Points for Next-Generation Antimalarials” (ACS Infect Dis, 2020):
# “And” between values parts separate entries of the source, which are not always exact repeats. Equal entries are not always repeated. About 2,700 (4%) of roughly 68,000 compounds showed an effect of 50% or more. Only a selection was taken, and strong results are over-represented in it overall.
# System: Plasmodium berghei
# Test: Screen against P. berghei liver stage (PbLuc), transformed with Luciferase, at 2uM
# Format: functional, HepG2
# Details: tested at 2 uM
Structure (SMILES),INHIBITION [%],INHIBITION (2 µM)
Cc1cc(CC(=O)NC2CCCN(Cc3ccccc3)C2=O)n[nH]1 (stereo not drawn),-8.63,–
CCC(O)C1CCN(C(=O)Nc2nc(-c3ccccc3)ns2)CC1 (stereo not drawn),57.92,–
CCCS(=O)(=O)NC(C)C(=O)NCc1ccc(N2CCCC2)nc1 (stereo not drawn),-5.15,–
Cc1oc(C(=O)O)cc1S(=O)(=O)Nc1ccc(Cl)c(F)c1,56.67,–
c1ccc(CCN2CCCC(c3ccnc4nccn34)C2)cc1 (stereo not drawn),32.74,–
CCC(C)N(Cc1ccncc1)C(=O)CCSC (stereo not drawn),-20.95,–
CN(C(=O)c1cccc(C#N)c1)c1nnc(C2CCOC2)s1 (stereo not drawn),53.95,–
CC(=O)NCCNC(=O)c1cnc(-c2ccccc2)nc1,19.47,–
CCc1c(C)nn2c(O)cc(C3CCN(C(=O)c4ccccn4)C3)nc12 (stereo not drawn),–,-16.2% and -18.64%
Cc1cc(CN2CCCC(Cn3cncn3)C2)on1 (stereo not drawn),59.54,–
CCOc1cccnc1C(=O)N1CC=C(c2ccc(O)cc2)CC1,7.46,–
CCOc1ccccc1OC1CCN(C(=O)c2cc[nH]n2)CC1,7.54,–
COc1cccc(-n2nnc(C(=O)N3CCOC(C)C3)c2C)c1 (stereo not drawn),32.64,–
CN(C)CCNC(=O)[C@H]1C[C@H]2CN(C(=O)NC3CCCC3)C[C@@H]1O2,43.87,–
Cc1ccc(CCNc2ncc(C)c(-c3ccnn3C)n2)s1,-33.54,–
Cc1cnc(CNC(=O)[C@@]23CCO[C@@H]2CCN(C2CCCC2)C3)cn1,-7.71,–
CC(CS(C)(=O)=O)NCc1cc(Cl)ccc1F (stereo not drawn),50.53,–
Cc1nsc(C(=O)NCCc2ccc(F)cc2)n1,-0.59,–
CCc1nnc(Nc2cccc(C3CCN(CC4CC4)CC3)n2)s1,20.71,–
CNC(=O)C1(C)CN(S(=O)(=O)c2cccc(OC)c2)CCO1 (stereo not drawn),-4.78,–
CNc1nc(CNC(=O)Nc2cccc(F)c2)cs1,-88.54,–
Cc1cc(-c2cnc(NCc3ccc4c(c3)OCO4)nc2C(C)C)on1,-0.95,–
COCC(O)CN(C)c1cc(C(F)(F)F)nc(-c2cccnc2)n1 (stereo not drawn),-2.47,–
O=C(c1cscn1)N1CC[C@@H]2[C@@H]1CCN2c1ccccn1,36.03,–
NCC1CCC(C(NC(=O)c2ccccn2)c2ccccn2)CC1 (stereo not drawn),8.1,–
Clc1ccc(C2(CNC3=NCCN3)CCCCC2)cc1,35.46,–
CC(CNC(=O)N1CCSCC1)Cc1cccs1 (stereo not drawn),-49.29,–

Structure (SMILES),INHIBITION [%],INHIBITION (2 µM)
CCCc1noc(CCC(=O)N2CCCC2c2ccncc2)n1 (stereo not drawn),-33.92,–
Cn1c(=O)c2c(n3ncnc13)NC(=O)CC2c1ccc(F)cc1 (stereo not drawn),53.55,–
Cc1cc(C2CCCN2Cc2cccc(C(=O)Nc3nccs3)c2)no1 (stereo not drawn),2.7,–
CCn1c(C2CCN(C(=O)c3cc(CC(C)C)no3)CC2)nn(C)c1=O,51.31,–
CCOCCN1CCN(Cc2nnc(C3CC3)o2)CC1CC (stereo not drawn),-0.55,–
Cc1ncsc1CCN(C)C(=O)CN1CCCCC1=O,17.2,–
CSc1ccc(C(=O)C2CCCN(C(=O)CCCn3cncn3)C2)cc1 (stereo not drawn),49.98,–
O=C(NC1CC1)C1CN(c2nc3ccccc3s2)CCN1 (stereo not drawn),-17.07,–
CCN(CC)CCSc1ncnc2[nH]ncc12,-57.02,–
CN1C(=O)C(C)(C)COc2cc(NS(=O)(=O)Cc3ccccc3)ccc21,-18.38,–
NC(=O)c1cc(C2CC2)nc2ccc(F)cc12,-28.49,–
COc1ccc(OC)c(C2CCN(C(=O)C3CCS(=O)(=O)CC3)C2)c1 (stereo not drawn),-18.57,–
CCS(=O)(=O)CCN1CCN(C2CCC(C(C)C)CC2)CC1 (stereo not drawn),20.83,–
Cc1cccc(CN2C(=O)C[C@H]3[C@@H]2CCN3Cc2ccccn2)n1,-11.91,–
Cc1cccc(-c2ccc(C(=O)NCC3CCCO3)c(=O)[nH]2)c1 (stereo not drawn),57.77,–
CSc1ccc(NCc2csc(CS(C)(=O)=O)n2)cc1F,28.95,–
Cc1ccc(C(O)CNC(=O)NCc2c(C)cc(C)[nH]c2=O)cc1 (stereo not drawn),-11.2,–
Cc1cnc(N2CCc3ncnc(N4CCN(C)CC4)c3CC2)nc1,17.57,–
CC(CN1CCOCC1)NC1CCN(Cc2cccc(O)c2)CC1 (stereo not drawn),58.12,–
CC(C)c1noc(CCC(=O)NC(C)c2nnc3n2CCC3)n1 (stereo not drawn),45.48,–
CCCN1C[C@H](NC(=O)c2ccccc2F)[C@@H](c2ccc(OC)cc2)C1,16.55,–
COCCNc1nc(NCCc2ccccc2)nc2nccnc12,-20.55,–
CO[C@H]1CCN(S(=O)(=O)c2cn(C)cn2)[C@H]1Cc1ccccc1,74.27,–
Cc1ccc(CN2CCCC3(CCN(Cc4ccoc4)CC3)C2)cc1,78.88,–
Cc1c(F)cccc1S(=O)(=O)NCCN,39.23,–
CCn1c(N)nc2cc(C(=O)N3CCCOCC3)cnc21,40.47,–
